# Laboratory results taken from the OligoGym collection.
# Molecular target: TTLL4
# Test: pooled miR-30 sensor sort-seq; sequence = guide strand
# Details: shRNA
# Further: reference of the scale not given here.
row,Sequence,sensor-assay potency score (higher = more potent)
1,TTGAGTATCACGTCATCCTTTG,-0.629
2,TAGTTTTGACAACAACATCCTT,-0.466
3,TTAGCTTCTGATGCTCTCGAAT,-0.842
4,TTGCTAGTCTCTGATTTGCTGA,-0.807
5,TCGCACATACATCTTGAGCAGG,-1.1
6,TTGATCACAGGTAACGTCTGGG,0.356
7,TTTTTATTGACACTGTAGTTGG,-0.76
8,AGTTTTGACAACAACATCCTTT,-0.763
9,TGTATCTTCAGTCTCAGCCTGA,0.277
10,TTCTTCTGTATCTTCAGTCTCA,0.119
11,TTTGACAACAACATCCTTTATC,-1.2
12,TTTATTGACACTGTAGTTGGTC,0.947

# Molecular target: TTYH3
# Test: as above
# Details: shRNA
row,Sequence,sensor-assay potency score (higher = more potent)
1,TAGAATCCCACTGCGATGCCGG,-0.487
2,TTGCACGTAGTCCAGATGCAGG,-1.46
3,TTCAGCACCTCCTGGACGCGGA,-0.58
4,TAGTCGGTGTCCTCGGGCCGGA,-1.53
5,TTGCCGTAGAATCCCACTGCGA,-1.44
6,ATGATGACACACCAGGCCGTGC,-1.46
7,TAGCCCAGCCACCTGTACCAGT,-1.16
8,TAGCAGAAGCCGGTCAGCGCTT,-0.823
9,TTGGCTCTCATGCTGGAGGTGT,-0.0842
10,AAGCTCAGCCACGACATCCTGC,-0.514
11,TTTTGCTGCCAGGTGTGCGGGA,-0.687
12,TATTTGGCTCTCATGCTGGAGG,-0.854

# Molecular target: TUBA8
# Test: as above
# Details: shRNA
row,Sequence,sensor-assay potency score (higher = more potent)
1,TTGAGGACACAATCTGACTGAT,-0.409
2,ATTGAGGACACAATCTGACTGA,0.101
3,TACATGAGGTCGAACTTGTGGT,-0.814
4,TTGATCTTGCTAGCTTGAGCAT,-0.893
5,TGATCTTGCTAGCTTGAGCATC,-1.14
6,TTTCTTGCCATAATCCAGGGAG,-0.376
7,TTTCTTCTTCAAACGAATCAGT,-0.469
8,TCGCACTTCACCATCTGGCTGT,-0.0578
9,AATAGCGACATTCACATCCTTG,-0.744
10,TTGAGGTTGGTATAGGTAGGGC,-0.964
11,TCGAACTTGTGGTCGAGGCGGG,-0.697
12,TCATCATCGTTGATCTTGCTAG,-0.473

# Molecular target: TUBAL3
# Test: as above
# Details: shRNA
row,Sequence,sensor-assay potency score (higher = more potent)
1,TGCATTTTCCAGCTGATCCTGT,-0.383
2,TTCTCTGAGGTACCAGTGCAGA,-1.43
3,TTCAATTAGGTCTACATTCAAG,-1.3
